Compounds without any hit were thinned out: in the full panel of roughly 83,000, 20% have a hit.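 Percent growth is the endpoint: 0 to 100 indicates growth inhibition (40 means 60% inhibition), 0 means no net growth, and negative values indicate cell death.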 Unmarked numbers belong to inactive results. Active and inactive are the calls of the source. Rule for the calls: active = growth percent below 10; inactive = the rest.

The subject of this experiment is SW-620 colon. The experiment in a line: NCI-60 one-dose screen, 48 h (100 = growth as untreated, 0 = no growth, -100 = all killed). The settings on record: 10 µM unless noted.
With `O=C1/C(=C/c2ccc([N+](=O)[O-])cc2)Oc2ccc(O)cc21`, the growth was 25.9%.

With `COc1ccc(/C=N\N2CCOCC2)cc1OC1CCCC1`, the growth was 100%. Take `O=C(Nc1ccccc1O)c1ccc(NS(=O)(=O)c2cccc3cccnc23)cc1`: the growth is 30%.

`COc1cc(/C=N/NC(=O)c2cnn3c2NC(c2ccccc2)C3)cc(OC)c1OC` (stereo not given): the growth was 32.8%. For the molecule `O=S(=O)(Nc1ccccc1Cl)c1ccc(-c2cnc(C3CC3)o2)cc1`, the growth is 26.2%. In the case of `Cn1c2c(cc(S(=O)(=O)c3ccccc3)c1=O)CCc1c-2cnn1-c1cccc(Cl)c1`, the growth was 110%. As for `Fc1c[c-]c(-c2ccccn2)c(F)c1.Fc1c[c-]c(-c2ccccn2)c(F)c1.[Cl][Pt+].[Cl][Pt+].c1ccc([PH+](C[PH+](c2ccccc2)c2ccccc2)c2ccccc2)cc1`, the growth was 15.5%. Take `CCOC(=O)n1cc(C2=C(c3cn(C)c4ccccc34)COC2=O)c2ccccc21`: the growth was 20.9%. As to `CSC1=CC(=O)c2ccccc2C1=O`, the growth was -55.2% (active). With `Cc1c(C(=O)Nc2nc(-c3ccccc3)cs2)nnn1-c1ccccc1Br`, the growth is 61% [50 µM]. As for `COc1ccc(/C=N/OCC(O)CNCc2ccccc2)cc1OC1CCCC1` (stereo not given), the growth is 103%. As to `O=C(N/N=C/c1ccc(OC(F)F)c(OC2CCCC2)c1)c1cnn2c1NC(c1ccccc1)C2` (stereo not given), the growth was 78.4%. As for `Nc1cc(Br)c(-c2nnc(CCC(=O)c3nc4ccccc4[nH]3)o2)c(Br)c1`, the growth was 72.1%.

For the molecule `O=C1C2CC3C(CC2C(=O)[N]1[Sn]([c]1ccccc1)([c]1ccccc1)[c]1ccccc1)C1(Cl)C(Cl)=C(Cl)C3(Cl)C1(Cl)Cl` (stereo not given), the growth was -79.7% (active). On to `COc1ccc(/C=C(\C#N)c2cc3ccccc3n2C)cc1`, for which the growth was 20%.

Regarding `CC(C)(C)[Si](C)(C)OC1[C@@H](COC(=O)NC(=O)CCl)O[C@@H](n2cnc3c(N)ncnc32)[C@H]1O[Si](C)(C)C(C)(C)C` (stereo not given in full), the growth is -21.8% (active). With `Cc1cccc2c(=O)c3c(sc12)c(NCCCN)nc1ccccc13`, the growth is -72% (active). As for `COc1cc(Cn2cc(F)c(=O)[nH]c2=O)cc(OC)c1`, the growth was 102% [50 µM]. `Cc1nc2ccc(Cl)cc2n1C`: the growth is 108%.

For `CCN1CCN(c2ccc(Nc3ncc4ccc5ncn(C(C)C)c5c4n3)nc2)CC1`, the growth was -7.47% (active). As for `COc1ccc(/C=C2\Oc3cc(C)c(Cl)cc3C2=O)cc1OC`, the growth was 104%. For `COc1ccc(-n2ncc3c2ccc2cc(S(=O)(=O)c4ccccc4)c(=O)n(C)c23)cc1`, the growth was 97.5%. Consider `NC(=O)c1cc(Cl)ccc1NC(=O)COc1ccccc1`, for which the growth is 35.3%.

For `Nc1ccccc1-c1n[nH]c(=O)[nH]c1=O`, the growth was 101%.

In the case of `Cn1c2ccccc2c2nn(C(=O)c3ccccc3)c(=O)nc21`, the growth is 100%.

The values above are taken from PubChem BioAssay (NCI).
